Several values for one entry are separate records, joined by “and”; a condition that tells them apart may be missing. Identical values can stand only once. Screen size: about 5,500 compounds; about 2,000 (36%) were called active. Another 18% or so got no clear call; they are omitted. Cut-off read from the data, not from the text of the source: active = normalized growth mostly below about 0.91 (no sharp cut-off); inconclusive = no clear call, values can overlap the other calls; inactive = mostly above about 0.92. The list shows a part of the results.
Experiment: chemical genetic growth profiling, strain panel (AID 1159580);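 note: tested at 20 µM; growth read once vehicle control cultures reached saturation at 30 °C; 1 = growth at the plate median or of vehicle wells; lower values mean less growth of the strain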
Settings: S. cerevisiae deletion strains, growth OD

Measured: normalized growth

O=C(/C=C/c1ccc(O)c(O)c1)O[C@@H]1C[C@](O)(C(=O)O)C[C@@H](O)[C@H]1O
inactive: locus YAL021C, strain ccr4, stronger effect = lower value 1.05 | locus YAL026C, strain drs2, stronger effect = lower value 0.979 | locus YAL030W, strain snc1, stronger effect = lower value 0.983 | locus YBL061C, strain skt5, stronger effect = lower value 0.992 | locus YBR009C, strain hhf1, stronger effect = lower value 0.994 | locus YBR021W, strain FUR4, stronger effect = lower value 0.992 | locus YBR023C, strain chs3, stronger effect = lower value 1.03 | locus YBR171W, strain sec66, stronger effect = lower value 0.95 | locus YBR229C, strain ROT2, stronger effect = lower value 0.997 | locus YBR231C, strain swc5, stronger effect = lower value 0.956 | locus YBR279W, strain paf1, stronger effect = lower value 0.988 | locus YCL011C, strain gbp2, stronger effect = lower value 0.985 | locus YCL016C, strain dcc1, stronger effect = lower value 1.02 | locus YCL029C, strain bik1, stronger effect = lower value 1.02 | locus YCL061C, strain MRC1, stronger effect = lower value 1 | locus YCL069W, strain vba3, stronger effect = lower value 0.964 | locus YCR088W, strain abp1, stronger effect = lower value 0.968 | locus YDL005C, strain med2, stronger effect = lower value 0.966 | locus YDL035C, strain GPR1, stronger effect = lower value 0.984 | locus YDL040C, strain nat1, stronger effect = lower value 0.98 | locus YDL074C, strain BRE1, stronger effect = lower value 1.04 | locus YDL101C, strain DUN1, stronger effect = lower value 1.02 | locus YDL185W, strain tfp1, stronger effect = lower value 1.01 | locus YDL192W, strain arf1, stronger effect = lower value 1 | locus YDR001C, strain nth1, stronger effect = lower value 0.98 | locus YDR069C, strain doa4, stronger effect = lower value 0.97 | locus YDR101C, strain arx1, stronger effect = lower value 1.02 | locus YDR137W, strain rgp1, stronger effect = lower value 0.98 | locus YDR150W, strain NUM1, stronger effect = lower value 1.01 | locus YDR159W, strain sac3, stronger effect = lower value 0.915 | locus YDR162C, strain NBP2, stronger effect = lower value 1.01 | locus YDR195W, strain ref2 0.942 | locus YDR297W, strain sur2, stronger effect = lower value 0.99 | locus YDR318W, strain mcm21, stronger effect = lower value 1.01 | locus YDR334W, strain swr1, stronger effect = lower value 0.974 | locus YDR335W, strain msn5, stronger effect = lower value 0.973 | locus YDR388W, stronger effect = lower value 1.01 | locus YDR392W, strain spt3, stronger effect = lower value 0.997 | locus YDR502C, strain sam2, stronger effect = lower value 1.02 | locus YEL003W, strain gim4, stronger effect = lower value 0.976 | locus YEL037C, strain rad23, stronger effect = lower value 0.973 | locus YEL061C, strain CIN8 (second series), stronger effect = lower value 0.965 | locus YEL061C, strain CIN8, stronger effect = lower value 1.01 | locus YER015W, strain faa2, stronger effect = lower value 0.988 | locus YER016W, strain bim1, stronger effect = lower value 0.968 | locus YER110C, stronger effect = lower value 1.02 | locus YER111C, strain swi4, stronger effect = lower value 0.976 | locus YER155C, strain BEM2 (second series), stronger effect = lower value 0.993 | locus YER155C, strain BEM2, stronger effect = lower value 1.01 | locus YER167W, strain BCK2, stronger effect = lower value 1.01 | locus YFR010W, strain ubp6, stronger effect = lower value 0.972 | locus YGL078C, strain dbp3, stronger effect = lower value 1.01 | locus YGL086W, strain mad1, stronger effect = lower value 1.02 | locus YGL167C, strain pmr1, stronger effect = lower value 0.971 | locus YGL173C, strain kem1, stronger effect = lower value 0.959 | locus YGL227W, strain vid30, stronger effect = lower value 0.975 | locus YGL240W, strain doc1, stronger effect = lower value 0.962 | locus YGL248W, strain PDE1, stronger effect = lower value 1.01 | locus YGL253W, strain hxk2, stronger effect = lower value 0.949 | locus YGR078C, strain PAC10, stronger effect = lower value 1.03 | locus YGR135W, strain pre9, stronger effect = lower value 0.997 | locus YGR252W, strain gcn5, stronger effect = lower value 0.97 | locus YHR013C, strain ard1, stronger effect = lower value 0.997 | locus YHR027C, strain rpn1, stronger effect = lower value 0.985 | locus YHR030C, strain SLT2, stronger effect = lower value 1.01 | locus YHR079C, strain IRE1 (second series), stronger effect = lower value 1.01 | locus YHR079C, strain IRE1, stronger effect = lower value 1 | locus YHR094C, strain hxt1, stronger effect = lower value 1.02 | locus YHR129C, strain ARP1, stronger effect = lower value 1 | locus YHR142W, strain chs7, stronger effect = lower value 0.975 | locus YHR200W, strain rpn10, stronger effect = lower value 1.02 | locus YIL066C, strain RNR3, stronger effect = lower value 0.981 | locus YIL073C, strain SPO22, stronger effect = lower value 1.02 | locus YIL125W, strain kgd1, stronger effect = lower value 1.02 | locus YIR030C, strain dcg1, stronger effect = lower value 1.01 | locus YJL092W, strain hpr5, stronger effect = lower value 0.969 | locus YJL095W, strain BCK1 (second series), stronger effect = lower value 0.953 | locus YJL095W, strain BCK1, stronger effect = lower value 1.04 and 1.02 | locus YJL115W, strain asf1, stronger effect = lower value 0.992 | locus YJL129C, strain trk1, stronger effect = lower value 0.966 | locus YJL134W, strain LCB3, stronger effect = lower value 1.01 | locus YJL154C, strain vps35, stronger effect = lower value 0.976 | locus YJL164C, strain tpk1, stronger effect = lower value 1.01 | locus YJL166W, strain qcr8, stronger effect = lower value 0.974 | locus YJL168C, strain set2, stronger effect = lower value 1 | locus YJL187C, strain SWE1 (second series), stronger effect = lower value 1.03 | locus YJR043C, strain POL32, stronger effect = lower value 1.01 | locus YJR066W, strain TOR1, stronger effect = lower value 0.947 | locus YJR075W, strain HOC1, stronger effect = lower value 1.04
